A selection: hits, their analogues and other compounds. The true share with any hit is near 7.8%.
VACV mCherry inh – qHTS for Stage-Specific Inhibitors of Vaccinia Orthopoxvirus: mCherry Reporter Primary qHTS | Vaccinia virus mCherry reporter infection, fluorescence | Potency, µM (doses to about 36.5 µM), inactives show top-dose activity change, negative = inhibition, actives largely listed as inhibitors | 0.63% of 310,000 active | AID 720579, 2013; calls by dose curve; tested in A549 cells; note: potency is the fitted concentration of half-maximal effect; nearly all actives have a fitted effect of over 35% in size
Marburg entry inh – qHTS for inhibitors of binding or entry into cells for Marburg Virus; Marburg virus pseudotyped entry inhibition, cell reporter; Potency, µM (series often up to 37.8 µM), for inactives: top-dose activity change, negative = inhibition, most hits filed as inhibitors; 1.8% of 300,000 active; AID 540276, 2011; calls by dose curve; tested in HEK293 cells; note: potency is the fitted concentration of half-maximal effect
HCV inhibitor – qHTS Assay for Inhibitors of Hepatitis C Virus (HCV) | 3.4% of 340,000 active | Huh7.5.1 HCVcc-Cre infection, luciferase reporter, 44 h | Potency, µM (highest dose often 41.8 µM), for the others: top-dose activity change, negative = inhibition, usual class: inhibitors; active = well fitted inhibition curve with a large enough effect; inconclusive = small, poorly fitted or top-dose-only effect, or another doubt; inactive = no such curve, though single readings can be large or run the other way; note: potency is the fitted concentration of half-maximal effect
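1,000 cells/well; 4 h culture; + compound; + HCVcc-Cre (~0.5 moi); 44 h; luciferase substrate, RT 15 min; read 15 sec.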
LASV entry inh – qHTS for Inhibitors of binding or entry into cells for Lassa Virus; Lassa virus pseudotype entry inhibition, cell reporter; Potency, µM (series often up to 37.9 µM), without a hit: at the top dose activity change, negative = inhibition, hits mostly inhibitors; 1.2% of 300,000 active; calls by dose curve; tested in HEK293 cells; note: potency is the fitted concentration of half-maximal effect; nearly all actives have a fitted effect of over 50% in size
VACV Venus inh – qHTS for Stage-Specific Inhibitors of Vaccinia Orthopoxvirus: Venus Reporter Primary qHTS; Vaccinia virus Venus reporter expression, fluorescence; Potency, µM (titrated, usually from 36.5 µM), for the others: at the top dose activity change, negative = inhibition, hits mostly inhibitors; 0.46% of 330,000 active; AID 720580, 2013; calls by dose curve; tested in A549 cells; note: potency is the fitted concentration of half-maximal effect; nearly all actives have a fitted effect of over 30% in size
HCMV antiviral – qHTS Assay for inhibitors of the human cytomegalovirus (HCMV); HFF cells, HCMV-luciferase reporter, 72 h; stronger effect = lower value; activity change, negative = inhibition, % at 57.5 µM; 4.5% of 410,000 active; in the data active = activity change below about -60%; inconclusive = no clear call, values can overlap the other calls; inactive = above about -39%
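After 16 h attachment at 37C, HFF cells received test compound and HCMV-luciferase (1 PFU/cell); reporter luminescence read 72 h later, data normalized against buffer-only and known inhibitor Salinomycin.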
An asterisk follows results filed as active; i = inactive; u = inconclusive; x = no result given; [ ] = another dose, or the depositor's remark. % is set by controls: 0 for no effect and ±100 for the full control effect.

SMILES	VACV mCherry inh	Marburg entry inh	HCV inhibitor	LASV entry inh	VACV Venus inh	HCMV antiviral
CCOc1ccc(C(=O)NCCC2=CCCCC2)cc1OCC	-5.3%	u	5.01µM*	-27.8%[46.1 µM]	-3.8%	96.0
Nc1ncc(-c2cccc(S(N)(=O)=O)c2)c2scc(-c3ccc(F)c(Cl)c3)c12	x	x	x	22.3µM*	x	x
CCN1C(=O)/C(=C2\C=CC3=C(CCCC3)N2CC)SC1=S	x	-6.6%	x	x	x	x
CC(OC(=O)c1ccc2c(c1)OCO2)C(=O)NC1CCCCC1C (stereo not given)	-11.1%	u	u	7.7%	-7.9%	u
CCC[C@@H](CN[C@@H](CNC)C(C)C)NCCCCc1ccccc1	i	x	u	x	u	u
CCOc1ccc(Br)cc1C1C(C(=O)Nc2ccccc2OC)=C(C)Nc2nnnn21 (stereo not given)	-11.6%	u	x	-4.6%[46.1 µM]	4.8%	-4.1
Cc1cc(N=Cc2c(O)n(-c3ccc4c(c3)OCO4)c(=O)c3ccccc23)ccn1	x	u	-22.6%	u	x	-91.8*
CCOc1ccc(C2C(C(=O)Nc3ccccc3)=C(C)Nc3nc(-c4ccccc4)nn32)cc1OC (stereo not given)	-17.7%	-4.6%[46.1 µM]	x	-19.0%[46.1 µM]	-11.8%	-19.9
CCCCc1ccc(NC(=S)NCc2cccnc2)cc1	i	-24.3%	u	-1.4%	-11.8%	-77.0*
O=C(c1ccccc1)c1sc(N2CCCCCC2)nc1-c1ccccc1	x	-23.2%	u	-15.3%	u	-14.8
Cc1ccc(C)c(CN2CCCN(Cc3ccc(F)cc3)S2(=O)=O)c1	-3.2%	x	x	-29.2%[46.1 µM]	-0.3%	0.0
Cc1ccc(S(=O)(=O)/N=C2\C=C(Nc3cccc(C(=O)O)c3)C(=O)c3ccccc32)c(C)c1	-12.9%	u	10.5%	u	-23.9%	-72.6*
Cc1cc(C(=O)N2CCOc3ccc(CN4CCC(Oc5cccnc5)CC4)cc3C2)c(C)o1	-9.1%	x	x	x	2.6%	x
COc1ccc(N2CC(O)(c3ccc(F)cc3)[N+]3=C2CCCC3)cc1 (stereo not given)	-13.2%	-2.7%	-17.4%	11.6%	-2.6%	-81.1*
O=C(Cc1ccccc1)Nc1c(C(=O)N2CCN(c3ccc(F)cc3)CC2)oc2ccccc12	-11.4%	x	x	-24.4%[46.1 µM]	-11.3%	-20.6
CCC1=NN(C(=O)c2ccccc2O)C(O)(c2ccccc2)C1 (stereo not given)	x	x	u	x	x	-75.6*
CCN(Cc1ccccc1)C(c1ccncc1)c1nnnn1C(C)(C)C (stereo not given)	i	-18.6%	13.3%	-47.3%	-15.1%	-25.2
COc1ccccc1NC1=C(NC(C)=O)C(=O)c2ccccc2C1=O	x	x	u	x	x	-66.0*
Cc1ccc(-n2c(C)nc3c(cnn3-c3ccc(F)cc3)c2=O)cc1C	-6.3%	5.4%	4.9%	-13.8%	7.6%	-23.4
COc1ccc(OC)c2[nH]c(=O)c(CCNC(=O)c3ccc(S(=O)(=O)N4CCCC4)cc3)cc12	-5.6%	u	11.2µM*	-22.6%	-11.7%	-6.5
COc1ccc2cc3cc(C(=O)NCc4ccc5c(c4)OCO5)oc3nc2c1	-20.6%	u	-7.3%	0.82µM*	-12.3%	-23.0
Cc1ccc(-n2c(C)cc(C3=NNC(=NC4CC4)SC3)c2C)cc1C	x	x	-29.4%	x	x	-99.5*
Cn1c2ccccc2c2c(C(=O)N3CCN(c4ccc(F)cc4)CC3)cn(C3CCCCC3)c(=O)c21	-18.6%	u	x	u	-17.8%	-23.1
COc1ccc(-n2c(SCC(=O)NCc3cccs3)nc3[nH]ncc3c2=O)cc1	i	x	3.6%	x	-12.5%	37.5
COc1ccc(C2(c3ccc(OC)cc3)NC(=O)N(CC(=O)Nc3ccc(C(=O)N(C)C)cc3)C2=O)cc1	-13.3%	18.2%	-12.8%	-13.6%	-8.5%	-66.1*
SMILES	VACV mCherry inh	Marburg entry inh	HCV inhibitor	LASV entry inh	VACV Venus inh	HCMV antiviral
Cc1c(CCNS(=O)(=O)c2ccccc2)sc2nc(-c3ccc(Cl)cc3)nn12	u	x	x	u	u	-74.6*
Nc1c(C(=O)NCc2ccccc2)c2nc3ccccc3nc2n1CCCN1CCOCC1	x	u	-5.8%	-24.4%	x	28.0
CCCCC(=O)NC(c1cccc([N+](=O)[O-])c1)c1c(OC(C)=O)ccc2ccccc12 (stereo not given)	28.2µM*	-9.1%	u	-4.6%	u	u
COC(=O)[C@H]1[C@H](CO)[C@H]2Cn3c(cccc3=O)[C@H]2N1Cc1ccccc1Cl	x	x	x	x	x	18.5
CCN(c1ccccc1)S(=O)(=O)c1ccc(NC(=O)c2cc(=O)c3cc(C)ccc3o2)cc1	3.4%	15.6%[46.1 µM]	x	27.5%[46.1 µM]	-5.1%	18.6
Cc1ccc(-n2nc3c(N4CCC(C(=O)NCc5ccccc5C)CC4)nnc(C)c3c2C)cc1	x	x	6.31µM*	x	x	x
O=C(CNC(=O)c1cccs1)N/N=C/c1c(F)cccc1Cl	i	18.6%	5.4%	12.0%	-13.6%	-60.0*
CN1C(=O)C(C)(C)c2cc(S(=O)(=O)N3CCC(C(=O)Nc4ccc(Cl)cc4)CC3)ccc21	-10.3%	x	2.8%	x	-14.4%	u
COc1ccc(O)c(/C=N/NC(=S)Nc2cccc(S(=O)(=O)N(C)C)c2)c1	2µM*	3.66µM*	u	4.61µM*	u	26.7
Fc1ccccc1NC(=S)N1CCN(c2ccccn2)CC1	i	-4.4%	18.8%	-13.7%	-8.7%	-9.8
Cc1nc(NCc2ccccn2)c2ccccc2n1	u	u	10µM*	-42.7%	-29.6%	-84.2*
COCC=CC1=CC2=CC(=O)C(C)(OC(=O)c3cnc4ccccc4n3)C(=O)C2=CN1CCc1c[nH]c2ccccc12 (stereo not given)	x	22.3%[14.2 µM]	x	x	x	x
CCOC(=O)c1ccc(-c2ccc3c(=O)c4ccccc4n(C)c3c2)cc1F	i	x	52.3%	x	u	-69.3*
CCOC(=O)NC1CCc2cc(OC)c(OC)c(OC)c2-c2ccc(SC)c(=O)cc21 (stereo not given)	i	u	-15.8%	u	-36.0%	-72.1*
COc1ccc(Cc2nc3ccc(C(=O)N4CCCC4)cc3o2)cc1OC	-8.1%	u	u	u	-13.2%	0.0
c1cncc(C(c2nnnn2C2CCCCC2)N2CCCCC2)c1 (stereo not given)	-13.8%	-9.1%[46.1 µM]	18.4%	-0.2%[46.1 µM]	-10.2%	-4.9
COC(=O)[C@@H]1[C@@H](c2ccccc2)NC(=O)N(CCc2cc(OC)c(OC)c(OC)c2)[C@@H]1C	x	-31.0%[14.2 µM]	x	x	x	x
CC(CCCN1CCCC1)Nc1ccnc2cc(Cl)ccc12 (stereo not given)	u	3.55µM*	u	5.4%[46.1 µM]	-8.0%	u
CCCCN(CC)c1nc(-c2ccccc2F)nc2ccccc12	-2.1%	x	x	11.7%[46.1 µM]	-6.9%	-9.3
CN1CCc2c(c3ccccc3n2C)C1	-11.2%	u	-15.7%	1.8%	-4.0%	-7.3
Cc1cc(C(=O)N/N=C/c2cccnc2)c(C)o1	x	13.2%	7.4%	5.2%	-11.6%	-98.9*
CN(C)CCN(C(=O)c1ccc2c(c1)CCCC2)c1nc2cc3c(cc2s1)OCCO3	-7.3%	u	u	u	-28.4%	-35.4

Bioassay records as filed in PubChem.
